# Screening results (PubChem BioAssay)
# Compounds with a hit are over-represented: about 2.9% of the library has one in this group of screens.
# EBNA-1 inh: blocks EBNA-1 binding to DNA; actives 0.34% (n = 300,000); EBNA-1 DNA binding, fluorescence polarization; inhibition, % at 14.8 µM; AID 1950; in the data active = inhibition above about 28%
# PAFAH1B2 FP inh: PAFAH1B2 (human) inhibition | P68402 | recombinant PAFAH1B2, FP-rhodamine activity probe, fluorescence polarization | inhibition, % at 3.39 µM | actives 1.2% (n = 340,000);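 active = inhibition above the mean of all tested compounds plus 3 SD, cut at about 24% in these data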
# PAFAH2 inh: PAFAH2 (human) inhibition; Q99487; recombinant PAFAH2, FP-rhodamine activity probe, fluorescence polarization; inhibition, % at 3.39 µM; actives 0.99% (n = 340,000); AID 492956;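 active = inhibition above the mean over all tested compounds plus 3 SD, cut at about 30% in these data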;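 also: inhibitors block probe labeling of enzyme so polarization drops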
# PAFAH1B3 inh: inhibitors of human PAFAH1B3 | Q15102 | AID 492972 | recombinant PAFAH1B3, FP-rhodamine probe, fluorescence polarization | actives 0.28% (n = 340,000) | inhibition, % at 3.39 µM;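 active = inhibition above the screen-wide average of all tested compounds plus 3 SD, cut at about 25% in these data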
# ZTA counter: counter-screen for EBNA-1 inhibitors: inhibitors of Epstein-Barr virus ZTA. ZTA-DNA binding, fluorescence polarization. P03206. AID 2234. inhibition, % at 11 µM. actives 0.15% (n = 320,000); in the data active = inhibition above about 33%
# Target sequence (P03206 whole entry, looked up): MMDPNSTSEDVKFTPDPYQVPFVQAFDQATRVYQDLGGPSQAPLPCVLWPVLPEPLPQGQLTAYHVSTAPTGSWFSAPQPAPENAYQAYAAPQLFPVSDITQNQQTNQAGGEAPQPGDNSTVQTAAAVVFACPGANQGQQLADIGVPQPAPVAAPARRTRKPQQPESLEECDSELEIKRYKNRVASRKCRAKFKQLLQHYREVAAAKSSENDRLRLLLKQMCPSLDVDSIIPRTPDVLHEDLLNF
# rCAG RNA binder: binds r(CAG) RNA repeats; r(CAG) RNA repeat, TO-PRO-1 dye displacement fluorescence; AID 651821; actives 1.3% (n = 370,000); inhibition, % at 3 µM;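 active = inhibition above the plate cutoff, the mean of all test compounds on that plate plus 3 SD, cut at about 35% in these data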;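 also: higher means more dye released from RNA so lower well fluorescence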
# Hits are given with their value; n = inactive; x = no result given; + = active, no number.
SMILES,EBNA-1 inh,PAFAH1B2 FP inh,PAFAH2 inh,PAFAH1B3 inh,ZTA counter,rCAG RNA binder
O=C(O)c1ccc(NC(=O)c2cccc(C(=O)Nc3ccc(C(=O)O)cc3)n2)cc1,n,30.6,n,40.0,n,n
O=C(COC(=O)c1ccc(NS(=O)(=O)c2ccc(Br)s2)cc1)NC1CCCC1,n,n,88,n,n,n
CNC(=O)CS(=O)(=O)CC(=O)Nc1cc(OC(C)C)c(Cl)cc1Cl,n,n,n,n,n,n
Cc1cccc(NC2=C/C(=N/S(=O)(=O)c3cccs3)c3ccccc3C2=O)c1,n,n,n,64,n,n
CN(C)c1ccc(C(=O)OCC(=O)NCCC2=CCCCC2)cc1,n,n,80,n,n,n
CC(C)C(NC(=O)C12CC3CC(CC(C3)C1)C2)C(=O)O (stereo unspecified),n,26.0,n,n,n,n
CCC(c1ccc(O)c(O)c1)C(CC)c1ccc(O)c(O)c1 (stereo unspecified),x,27.1,n,n,x,x
Cc1cccc(NC(=O)c2oc(=O)c3ccccc3c2-c2ccccc2)c1C,n,n,47.2,n,n,n
Nn1c(SCc2cccc3ccccc23)nnc1-c1cc(-c2ccc(Cl)cc2)n[nH]1,x,x,x,x,x,n
O=[N+]([O-])c1cc([N+](=O)[O-])c2oc(-c3ccccc3)c(Br)c2c1O,x,42.6,45.8,28.5,x,x
Cc1ccc(CSCc2ccc(C(=O)O)o2)cc1,n,29.4,n,n,n,n
COC(=O)C1CN(Cc2cn(Cc3ccc(Cl)cc3)nn2)CCS(=O)(=O)N1Cc1ccc(OC)cc1 (stereo unspecified),x,x,x,x,x,n
Cc1ccc(SCC(=O)N=C2NC(=O)CS2)cc1,n,26.1,n,n,n,n
O=S(=O)(Nc1cccnc1)c1ccc(Br)c2ccccc12,n,25.9,n,n,n,n
CCN(CC)c1ccc(S(=O)(=O)N2CCOCC2)cc1NC(=O)COC(=O)c1ccco1,n,n,n,n,n,n
CC(=O)CC[C@@H]1CC[C@]2(CCCN(S(C)(=O)=O)C2)O1,x,x,x,x,x,n
COc1cccc(CNC(=O)C2CCN(c3nc(OC)nc(OC)n3)CC2)c1,x,x,x,x,x,n
O=C(O)CCNc1ccc(NCCC(=O)O)c2c1C(=O)c1ccccc1C2=O,128,n,46,n,158,n
CCOC(=O)C1CCCN(C(=O)Cc2c(C(=O)O)[nH]c3ccccc23)C1 (stereo unspecified),n,34,n,n,n,n
Cc1ccc(OCC(=O)NC(=S)Nc2ccc(S(=O)(=O)Nc3cc(C)on3)cc2)c(Br)c1,n,n,n,n,n,n
Cc1ccc(S(=O)(=O)CCC(=O)OCC(=O)N2c3ccccc3NC(=O)C2(C)C)cc1,n,29.9,n,n,n,n
CCOC(=O)C1=CN(Cc2cccc(F)c2)S(=O)(=O)NC1c1ccccc1 (stereo unspecified),x,n,n,n,x,n
CC(=O)N1C(C)(C)CC(=NOC(=O)c2ccc(C)cc2)CC1(C)C,n,n,82.6,n,n,n
COc1ccc(C(=O)N/C(=C/c2cccc3ccccc23)C(=O)NCCc2c[nH]c3ccccc23)cc1OC,112.6,n,n,n,n,n
CCC(=O)N1CCC(C(=O)NC2CCCc3ccccc32)CC1 (stereo unspecified),x,x,x,x,x,n
SMILES,EBNA-1 inh,PAFAH1B2 FP inh,PAFAH2 inh,PAFAH1B3 inh,ZTA counter,rCAG RNA binder
CC(C)NC(=O)[C@]1(C#N)CC(=O)N(C)[C@@H]1c1ccccc1,x,x,x,x,x,n
Oc1ccc(N=Cc2ccc(O)c(O)c2)cc1,n,n,n,34.5,n,x
CC(C)Cn1c2ccccc2c2cc(C(=O)O)ccc21,n,28.6,n,n,n,n
CN(C)c1ccc(C=Nc2ccc(N(C)C)cc2)cc1,+,n,n,n,+,n
O=C(Nn1c(O)c(C=C2N=c3ccccc3=N2)sc1=S)c1ccc(Cl)cc1,n,n,n,n,n,n
CC(C)c1onc(C(=O)N(C)Cc2ccccc2)c1[N+](=O)[O-],n,n,n,n,39.0,n
Cc1ccc(S(=O)(=O)N2CCC(=O)N(C(CO)Cc3ccccc3)CC2)cc1 (stereo unspecified),n,24,n,n,n,n
Cc1ccc(N=Cc2ccc(N(C)C)cc2)cc1,n,n,n,n,n,n
O=C(CNS(=O)(=O)c1ccccc1)NCC(=O)OCc1ccc(Br)cc1,n,44.9,n,n,n,n
